Measurements published in article PMC11062922 (Nature Chemical Biology, 2023).
Read-outs that look alike come from different tables or passages of the source.

Key:
Parameters in all cases: species or system human, MV4-11 + K-562 + COLO205 + SK-N-BE2 + OVCAR-8
ADCK1 = conditions: read-out: apparent Kd, n = 1
RIOK2 = conditions: read-out: apparent Kd, n = 1
CDK16 = conditions: read-out: apparent Kd, n = 1
MAPK9 = conditions: read-out: apparent Kd, n = 1
PRKCD = conditions: read-out: apparent Kd, n = 1
LATS1 = conditions: read-out: apparent Kd; compound concentrations:100 nM and 1000 nM (sheet 'Samples'); n = 1
MARK4 = conditions: read-out: apparent Kd; compound concentrations:100 nM and 1000 nM (sheet 'Samples'); n = 1
PLK4 = conditions: read-out: apparent Kd; compound concentrations:100 nM and 1000 nM (sheet 'Samples'); n = 1
PRKD3 = conditions: read-out: apparent Kd; compound concentrations:100 nM and 1000 nM (sheet 'Samples'); n = 1
SIK2 = conditions: read-out: apparent Kd; compound concentrations:100 nM and 1000 nM (sheet 'Samples'); n = 1
PKN1 = conditions: read-out: apparent Kd, n = 1
RPS6KA6 = conditions: read-out: apparent Kd; compound concentrations:100 nM and 1000 nM (sheet 'Samples'); n = 1
MARK3 = conditions: read-out: apparent Kd; compound concentrations:100 nM and 1000 nM (sheet 'Samples'); n = 1
PRKAG1 = conditions: read-out: apparent Kd; compound concentrations:100 nM and 1000 nM (sheet 'Samples'); n = 1
PTK2B = conditions: read-out: apparent Kd; compound concentrations:100 nM and 1000 nM (sheet 'Samples'); n = 1
STK4 = conditions: read-out: apparent Kd; compound concentrations:100 nM and 1000 nM (sheet 'Samples'); n = 1
CDK7 = conditions: read-out: apparent Kd; compound concentrations:100 nM and 1000 nM (sheet 'Samples'); n = 1
PKN3 = conditions: read-out: apparent Kd; compound concentrations:100 nM and 1000 nM (sheet 'Samples'); n = 1
PTK2 = conditions: read-out: apparent Kd; compound concentrations:100 nM and 1000 nM (sheet 'Samples'); n = 1
[1] = compound concentrations:100 nM and 1000 nM (sheet 'Samples')

CN(C)CCNC(=O)Nc1ccc(N(C)c2ccnc(Nc3ccc(CS(C)(=O)=O)cc3)n2)cc1.Cl [GW830900A]
potency estimated from few doses (ADCK1; [1]): 88.9 nM

CS(=O)(=O)Nc1ccc(-c2ccnc3[nH]ccc23)cc1 [GSK993273A]
potency estimated from few doses (RIOK2; [1]): 1670 nM

c1cnn2ncc(-c3ccnc(Nc4ccc5c(c4)OCCO5)n3)c2c1 [GW806290X]
potency estimated from few doses (ADCK1; compound concentrations: 100 nM and 1000 nM (sheet 'Samples'), CATDS: 2.0516224728304101E-2): 1820 nM | potency estimated from few doses (CDK16; compound concentrations: 100 nM and 1000 nM (sheet 'Samples'), CATDS: 2.45493373786023E-2): 989 nM | potency estimated from few doses (MAPK9; compound concentrations: 100 nM and 1000 nM (sheet 'Samples'), CATDS: 2.34417692705663E-2): 1140 nM | potency estimated from few doses (PRKCD; compound concentrations: 100 nM and 1000 nM (sheet 'Samples'), CATDS: 2.1059848271292699E-2): 1650 nM | potency estimated from few doses (RIOK2; compound concentrations: 100 nM and 1000 nM (sheet 'Samples'), CATDS: 4.9537974032322102E-2): 183 nM

CC(C)Oc1ccc2c(-c3ccnc(Nc4ccc(N5CCN(C)CC5)cc4)n3)cnn2n1 [GW696155X]
potency estimated from few doses (ADCK1; [1]): 44.9 nM | potency estimated from few doses (CDK16; [1]): 1910 nM | potency estimated from few doses (LATS1): 1500 nM | potency estimated from few doses (MAPK9; [1]): 1010 nM | potency estimated from few doses (MARK4): 1800 nM | potency estimated from few doses (PLK4): 506 nM | potency estimated from few doses (PRKD3): 1110 nM | potency estimated from few doses (SIK2): 781 nM

NCC(NC(=O)c1cc(-c2cn[nH]c2)c(-c2ccnc3[nH]ccc23)s1)c1ccccc1.NCC(NC(=O)c1cc(-c2cn[nH]c2)c(-c2ccnc3[nH]ccc23)s1)c1ccccc1.O=C(O)C(F)(F)F.O=C(O)C(F)(F)F (stereo not drawn) [GSK1325775A]
potency estimated from few doses (PKN1; compound concentrations: 100 nM and 1000 nM (sheet 'Samples'), CATDS: 2.9340466494355399E-2): 2310 nM | potency estimated from few doses (PRKCD; compound concentrations: 100 nM and 1000 nM (sheet 'Samples'), CATDS: 4.2478831197515603E-2): 712 nM

CNc1cc(-c2ccc3c(N)n[nH]c3c2)nc(N)n1 [GSK2224810A]
potency estimated from few doses (RPS6KA6): 899 nM

Cc1n[nH]c2cc(Nc3ccnc(Nc4cccc(CN5CCOCC5)c4)n3)ccc12 [GW682569X]
potency estimated from few doses (ADCK1; compound concentrations: 100 nM and 1000 nM (sheet 'Samples'), CATDS: 0.121280285214534): 760 nM

O=C(O)C(F)(F)F.O=c1[nH]ccc2nc(N[C@@H]3CCNC3)nc(Nc3cc(Cl)cc(Cl)c3)c12 [GSK2188764A]
potency estimated from few doses (ADCK1; [1]): 1680 nM | potency estimated from few doses (MARK3): 153 nM | potency estimated from few doses (MARK4): 122 nM | potency estimated from few doses (PRKAG1): 799 nM | potency estimated from few doses (PRKCD; [1]): 222 nM | potency estimated from few doses (PRKD3): 1470 nM | potency estimated from few doses (PTK2B): 46.7 nM | potency estimated from few doses (RPS6KA6): 618 nM | potency estimated from few doses (SIK2): 1440 nM | potency estimated from few doses (STK4): 913 nM

CCCc1cc(N2CCCN(C)CC2)nc2sc3c(N)ncnc3c12 [BI00604564]
potency estimated from few doses (ADCK1; compound concentrations: 100 nM and 1000 nM (sheet 'Samples'), CATDS: 0.15175006426197701): 1550 nM | potency estimated from few doses (RIOK2; compound concentrations: 100 nM and 1000 nM (sheet 'Samples'), CATDS: 0.19130476647028): 959 nM

CS(=O)(=O)CCn1c(=O)c(Oc2ccc(F)cc2F)cc2cnc(NC3CCOCC3)nc21 [RO5027956-000]
potency estimated from few doses (CDK7): 349 nM | potency estimated from few doses (MAPK9; [1]): 494 nM | potency estimated from few doses (MARK4): 1950 nM | potency estimated from few doses (PKN1; [1]): 1540 nM | potency estimated from few doses (PKN3): 1230 nM | potency estimated from few doses (PLK4): 568 nM | potency estimated from few doses (PRKAG1): 812 nM | potency estimated from few doses (PTK2B): 417 nM | potency estimated from few doses (PTK2): 814 nM | potency estimated from few doses (RPS6KA6): 506 nM | potency estimated from few doses (SIK2): 1100 nM
